Inconclusive results are not listed. The source made the active and inactive calls. How the source made its calls: active means hit-call score of the fitted dose curve at least 0.9, where 1 is the maximum; inconclusive means response in the unintended direction; inactive means score below 0.9.
The molecules below were run against human Vitamin D Receptor (VDR), VDR (gene 7421) (UniProt P11473) (assay: ATG_VDR_TRANS: Attagene TRANS-FACTORIAL HepG2 Assay for human Vitamin D Receptor (VDR) (AID 2283022)).
Sequence of human Vitamin D Receptor (VDR), VDR (gene 7421) (P11473 whole entry, looked up): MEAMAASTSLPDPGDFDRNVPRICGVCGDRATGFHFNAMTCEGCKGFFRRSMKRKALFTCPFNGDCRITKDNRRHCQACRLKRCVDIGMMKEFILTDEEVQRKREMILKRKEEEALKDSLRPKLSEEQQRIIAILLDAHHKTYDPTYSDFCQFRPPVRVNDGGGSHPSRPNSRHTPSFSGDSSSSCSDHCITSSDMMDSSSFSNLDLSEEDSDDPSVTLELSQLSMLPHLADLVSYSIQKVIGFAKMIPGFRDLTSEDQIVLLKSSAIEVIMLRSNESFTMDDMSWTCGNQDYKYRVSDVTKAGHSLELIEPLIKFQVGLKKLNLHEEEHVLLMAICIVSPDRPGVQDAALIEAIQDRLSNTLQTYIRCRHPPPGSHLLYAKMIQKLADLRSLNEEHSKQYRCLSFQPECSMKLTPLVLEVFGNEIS
Method: ATG_TRANS is a cell-based, multiplexed-readout assay that uses HepG2, a human liver cell line, with measurements taken at 24 hours after chemical dosing in a 24-well plate.ATG_VDR_TRANS is one of 30 assay component(s) measured or calculated from the ATG_TRANS assay. It is designed to make measurements of mRNA induction, a form of inducible reporter, as detected with fluorescence intensity signals by Reverse transcription polymerase chain reaction (RT-PCR) and Capillary electrophoresis technology.Data from the assay component ATG_VDR_TRANS was analyzed into 1 assay endpoint. This assay endpoint, ATG_VDR_TRANS, was analyzed in the positive analysis fitting direction relative to DMSO as the negative control and baseline of activity. Using a type of inducible reporter, measures of mRNA for gain-of-signal activity can be used to understand the reporter gene at the transcription factor-level as they relate to the gene VDR. Furthermore, this assay endpoint can be referred to as a primary readout, because this assay has produced multiple assay endpoints where this one serves a reporter gene function. To generalize the intended target to other relatable targets, this assay endpoint is annotated to the nuclear receptor intended target family, where the subfamily is non-steroidal.
Human liver HepG2 cells are transiently transfected with multiple reporter transcription units (MRTUs) in 6-well plates using FuGene 6 reagent (Roche; 3 ml FuGene/1 mg DNA). The MRTU constructs are regulated by a cis-regulating element (promoter). […] A major difference between the CIS and TRANS system is that in CIS activities of endogenous TFs are measured, whereas the TRANS assay evaluates changes in activities of exogenous, chimeric NR-Gal4 proteins. […] At the end of 24 hour incubation, total RNA was isolated using TriZol reagent (Invitrogen). The isolated RNA is then reverse-transcribed using oligo(dT) primer and Mo-MLV reverse transcriptase (Invitrogen) with DNAse I (Ambion) treatment for 30 min. The one-tenth of the produced cDNA was amplified by PCR using Taq DNA polymerase (Invitrogen) and two reporter sequence-specific primers. The PCR products were fluorescently labeled by primer extension with 6-arboxyfluorescein (6-FAM) 5'-labeled reporter sequence-specific primer (2 min at 95 C, 20 s at 68 C and 10 min at 72 C) and these products were digested with 5U of HpaI (New England Biolabs) for 2h at 37 C. The fragments were purified using Qiaquick PCR columns (Qiagen), analyzed on an ABI 3130xL genetic analyzer (Applied Biosystems) with peak positions identified by using a set of X-rhodamine (ROX)-labeled MapMarker1000 molecular weight standards (BioVentures). The raw capillary electrophoresis data was processed using Attagraph software (Attagene).
`CC(C)CCCCCCc1ccc(O)cc1` was tested, and the outcome was “inactive”.
For `CCCN(CCC)C(=O)SCC`, the outcome was “inactive”.
For `COC(=O)c1ccccc1S(=O)(=O)NC(=O)Nc1nc(OC(F)F)cc(OC(F)F)n1`, the outcome was “inactive”.
With `CCOC(=O)C(C)Oc1ccc(Oc2nc3ccc(Cl)cc3o2)cc1` (stereo not drawn) the outcome was “inactive”.
For `N#CSCSc1nc2ccccc2s1`, the outcome was “inactive”.
For `O=C(O)C1(C(=O)Nc2ccc(Cl)cc2Cl)CC1`, the outcome was “inactive”.
In the case of `COc1c(Cl)ccc(Cl)c1C(=O)O`, the outcome is reported as “inactive”.
In the case of `CC(=O)[C@H]1CC[C@H]2[C@@H]3CCC4=CC(=O)CC[C@]4(C)[C@H]3CC[C@]12C`, the outcome is reported as “inactive”.
`C[C@]12CC[C@@H]3c4ccc(O)cc4C[C@@H](CCCCCCCCCS(=O)CCCC(F)(F)C(F)(F)F)[C@H]3[C@@H]1CC[C@@H]2O` (stereo partly drawn) was tested, and the outcome was “inactive”.
With `CCN(CC)C(=O)c1cccc(C)c1` the outcome was “inactive”.
`c1ccc(Nc2ccccc2)cc1` was tested, and the outcome was “inactive”.
In the case of `O=C(O)c1ccccc1`, the outcome is reported as “inactive”.
For `CCCCOC(=O)C(C)Oc1ccc(Oc2ccc(C(F)(F)F)cn2)cc1` (stereo not drawn), the outcome was “inactive”.
`C#CCOC(=O)[C@@H](C)Oc1ccc(Oc2ncc(Cl)cc2F)cc1` was tested, and the outcome was “inactive”.
With `N[C@@H](Cc1cc(I)c(Oc2ccc(O)c(I)c2)c(I)c1)C(=O)O` the outcome was “inactive”.
`CCOC(=O)COc1cc(-n2ncc(C(F)(F)F)c(C)c2=O)c(F)cc1Cl` was tested, and the outcome was “inactive”.
In the case of `OB(O)O`, the outcome is reported as “inactive”.
`CCCCCOC(=O)COc1cc(N2C(=O)C3=C(CCCC3)C2=O)c(F)cc1Cl` was tested, and the outcome was “inactive”.
For `Oc1ccc(C(c2ccc(O)cc2)C(Cl)(Cl)Cl)cc1`, the outcome was “inactive”.
`C#C[C@]1(O)CC[C@H]2[C@@H]3CCC4=CC(=O)CC[C@@H]4[C@H]3CC[C@@]21CC` was tested, and the outcome was “inactive”.
In the case of `CC(=O)S[C@@H]1CC2=CC(=O)CC[C@]2(C)[C@H]2CC[C@@]3(C)[C@@H](CC[C@@]34CCC(=O)O4)[C@H]12`, the outcome is reported as “inactive”.
For `CCOC(=O)[C@H](C)Oc1ccc(Oc2nc3ccc(Cl)cc3o2)cc1`, the outcome was “inactive”.
With `C=CCOC(Cn1ccnc1)c1ccc(Cl)cc1Cl` (stereo not drawn) the outcome was “inactive”.
`c1ccc2[nH]c(-c3cscn3)nc2c1` was tested, and the outcome was “inactive”.
For `CCOC(=O)c1ccc(O)cc1`, the outcome was “inactive”.
In the case of `CC1(C)C(C=C(Cl)Cl)C1C(=O)OCc1cccc(Oc2ccccc2)c1` (stereo not drawn), the outcome is reported as “inactive”.
`COC(=O)c1c(Cl)nn(C)c1S(=O)(=O)NC(=O)Nc1nc(OC)cc(OC)n1` was tested, and the outcome was “inactive”.
For `O=C(c1ccccc1)C1CCCCC1`, the outcome was “inactive”.
With `CCOC(=O)NCCOc1ccc(Oc2ccccc2)cc1` the outcome was “inactive”.
With `COC(=O)c1ccc(CNS(C)(=O)=O)cc1S(=O)(=O)NC(=O)Nc1nc(OC)cc(OC)n1` the outcome was “inactive”.
In the case of `CCCOC(=O)NCCCN(C)C`, the outcome is reported as “inactive”.
With `O=C(c1ccc(O)cc1O)c1ccc(O)cc1O` the outcome was “inactive”.
For `S=C(S)NCCNC(=S)S.[Mn+2].[S-]C([S-])=NCCN=C([S-])[S-].[Zn+2]`, the outcome was “inactive”.
With `CSC(=O)c1cccc2nnsc12` the outcome was “inactive”.
In the case of `COc1nc(C)nc(NC(=O)NS(=O)(=O)c2ccccc2OCCCl)n1`, the outcome is reported as “inactive”.
For `Cc1nn(C)c(Oc2ccccc2)c1C=NOCc1ccc(C(=O)OC(C)(C)C)cc1`, the outcome was “inactive”.
`CCCCCCC(C)OC(=O)COc1nc(F)c(Cl)c(N)c1Cl` (stereo not drawn) was tested, and the outcome was “inactive”.
`COCCO` was tested, and the outcome was “inactive”.

Source: PubChem BioAssay (EPA / NIEHS)
